# Experimental data taken from PubChem BioAssay (EPA / NIEHS).
# The source made the active and inactive calls. The calls were made as follows: active = hit-call score of the fitted dose curve at least 0.9, where 1 is the maximum; inactive = score below 0.9.
# Read-out: Pro-epidermal growth factor (Homo sapiens) (UniProt P01133)
# Experiment: LTEA_HepaRG_EGF: Life Technologies and Expression Analysis (LTEA) Assay for Epidermal growth factor (EGF) using HepaRG (AID 2283489)
# Details: mRNA level, 48 h; actives raise or lower the signal
# Method: LTEA_HepaRG is a cell based, multiplexed-readout assay that uses HepaRG, a human liver cell line, with measurements taken at 48 hours after chemical dosing on a 96-well plate.LTEA_HepaRG_EGF is one of 102 assay component(s) measured in the LTEA HepaRG cell culture assay. It is a marker of Cell proliferation, survival, death.Data from the assay component LTEA_HepaRG_EGF was analyzed into 1 endpoint. This assay endpoint, LTEA_HepaRG_EGF, was analyzed with bidirectional fitting relative to DMSO as the negative control and baseline of activity. Using a type of inducible reporter, measures of mRNA induction for gain or loss-of-signal activity can be used to understand regulation of transcription factor activity. To generalize the intended target to other relatable targets, this assay endpoint is annotated to the growth factor intended target family, where the subfamily is EGF-like domain.
# A total of 1060 chemcials from the ToxCast library were tested in eight-point concentration-response experiments. Cell culture and cytotoxicity assays were conducted at Thermo Fisher Scientific's Custom Services facility (Madison, WI). A single lot of human HepaRG cells (Thermo Fisher Scientific, Frederick, MD) was used for the cell culture experiments. 96-well format collagen type I coated plates of human HepaRG cells were prepared using established methods. Briefly, cryopreserved HepaRG cells were thawed, plated at a density of approximately 100,000 cells/well in HepaRG Thaw, Plate, and General Purpose media (HPRG770, Thermo Fisher Scientific), and incubated for 48 hours. 0.5% DMSO was selected as vehicle control to balance the requisite need of DMSO in HepaRG cultures to maintain differentiation (for example, baseline metabolism, proportions of hepatocytes vs. cholangiocytes), while enabling further hepatic receptor pathway activation (for example, PXR and CAR) in response to chemical exposure. 48 hours after plating, the culture medium was replaced with HepaRG Serum-Free Incudtion Media. Cells were exposed to each test chemical in duplicate and maintained in CO2 incubators for another 48 hours. Chemical plates were thawed to room temperature and 200x concentrations of treatment groups were prepared. 8-point conentration-reponse curves were made with the highest exposure at 100 uM, followed by half-log dilutions, all in 0.5% DMSO. Each test plate contained variouse controls, induction positive controls (1mM phenobarbital), cytotoxicity positive controls ([…] aflatoxin B1), vehicle controls (0.5% DMSO), and total lysis controls (0.5% DMSO). Cell morphology images were taken using an Essen IncuCyte FLR automated microscope, with six 96-well plates imaged in about 24 minutes. Images were captured and exported and JPEG files. Spent culture media was transfered to black-well plates for the LDH assay, and remaining media was sorted at -80 C for later use. Cells were treated with RLT buffer and frozen until shipped for gene expression analysis. Total RNA was isolated from the cell suspension in 75 uL of Buffer RLT (Qiagen, Germantown, MD 20874) by Quintiles/Expression Analysis (Durham, NC) using a custom isolation procedure. Total RNA from each plate well was transferred to a preamplification plate. Fluidigm's 96.96 Dynamic ArrayTM (Fluidigm, Amsterdam, the Netherlands) technology was used for gene expression analyses by quantitative reverse transcription polymerase chain reaction (qRT-PCR, performed by Quintiles/Expression Analysis, Durham, NC)89. Standard TaqManTM Assays (Applied Biosystems/ThermoFisher Scientific, Foster City, CA) were used to assess the expression of 93 genes selected based on their selectivity and sensitivity to important hepatic receptors known to be modulated by environmental chemicals; importance in human hepatocyte functionality; and hepatotoxicity. […]
SMILES,outcome,AC50
Cc1ccc(C(C)C)cc1,inactive,
Clc1ccccc1C(c1ccccc1)(c1ccccc1)n1ccnc1,,15.8 µM (active)
CCN(Cc1cccnc1)C(=O)c1cccc(Cl)c1[C@]1(C)C(=O)N(Cc2ccc(OC)cc2OC)c2ccc(Cl)cc21,,15.5 µM (active)
CCCC(=O)OCCC(C)C,inactive,
O=c1ccc2ccccc2o1,inactive,
CCCCOC(=O)CC(CC(=O)OCCCC)(OC(C)=O)C(=O)OCCCC,inactive,
O=CCCCC=O,inactive,
CCCCCCCCOc1ccc(C(=O)c2ccccc2)c(O)c1,inactive,
COc1ccc2cc(S(=O)(=O)N[C@H](CC(=O)N[C@H](Cc3ccc(CN4[C@H](C)CCC[C@@H]4C)cc3)C(=O)N(C)C(C)C)c3ccc4c(c3)OCO4)ccc2c1,inactive,
CN(C)C(=O)C1(N2CCCCC2)CCN(CC[C@@]2(c3ccc(Cl)c(Cl)c3)CN(C(=O)c3ccccc3)CCO2)CC1,,25.3 µM (active)
CC(C)(c1cc(Br)c(O)c(Br)c1)c1cc(Br)c(O)c(Br)c1,inactive,
Cc1cn([C@H]2C[C@H](N=[N+]=[N-])[C@@H](CO)O2)c(=O)[nH]c1=O,inactive,
CO[C@H]1/C=C/O[C@@]2(C)Oc3c(C)c(O)c4c(O)c(c(/C=N/N5CCN(C)CC5)c(O)c4c3C2=O)NC(=O)/C(C)=C\C=C\[C@H](C)[C@H](O)[C@@H](C)[C@@H](O)[C@@H](C)[C@H](OC(C)=O)[C@@H]1C,inactive,
CC(C)(O)c1ccc(CNC(=O)c2cccnc2Oc2ccc3nonc3c2)cc1,inactive,
CCCCOC(=O)c1ccc(O)cc1,inactive,
CC(C)(C)c1csc(-c2cc3cc(OCc4ccccc4CC(=O)O)ccc3o2)n1,inactive,
COCC(C)OCC(C)OCC(C)O (stereo not given),inactive,
CC1(C)NC(=O)N(c2ccc([N+](=O)[O-])c(C(F)(F)F)c2)C1=O,inactive,
CCOC(=O)O[C@H](C)OC(=O)c1ccc2c(c1)cc(C(=O)NC1CCN(C(C)C)CC1)n2Cc1cc(-c2ccc(Cl)s2)on1,inactive,
CCO[Si](CCCNC(N)=O)(OCC)OCC,inactive,

SMILES,outcome,AC50
COc1cc(C(=O)NC2CCN(C)CC2)ccc1Nc1ncc2c(n1)N(C1CCCC1)CC(F)(F)C(=O)N2C,inactive,
O=C1O[C@H]([C@@H](O)CO)C(O)=C1O,inactive,
c1ccc2ccccc2c1,inactive,
CC(C)(C)c1cc(/C=C2\SC(N)=NC2=O)cc(C(C)(C)C)c1O,inactive,
O=C1c2ccccc2C(=O)N1CCc1noc(-c2ccc(CN3CCCCCC3)s2)n1,inactive,
CC/C(=C(/CC)c1ccc(O)cc1)c1ccc(O)cc1,inactive,
CCCCCc1ccc(N)cc1,inactive,
Cc1c2ccccc2c(C)c2c1ccc1ccccc12,,19.9 µM (active)
Cc1cccc2ccccc12,inactive,
CCCCCCCCCCCO,inactive,
Cc1oc2c(NC(=O)c3c(Cl)cccc3Cl)cccc2c1C(C)(C)O,inactive,
CN(C)c1ccc(C(=C2C=CC(=[N+](C)C)C=C2)c2ccc(N(C)C)cc2)cc1,,88.8 µM (active)
CCCOC(=O)c1cc(O)c(O)c(O)c1,inactive,
CCCCCCCC[Si](OCC)(OCC)OCC,inactive,
CCN(Cc1cccc(S(=O)(=O)O)c1)c1ccc(C(=C2C=CC(=[N+](CC)Cc3cccc(S(=O)(=O)O)c3)C=C2)c2ccccc2S(=O)(=O)[O-])cc1,inactive,
O=C(O)Cn1c(=O)n(Cc2ccc(Br)cc2F)c(=O)c2ccc(Cl)cc21,inactive,
O=C(O)c1ccccc1C(=O)OCc1ccccc1,inactive,
CN1C(=O)N(c2ccccc2Br)Cc2cnc(Nc3ccc4c(c3)OCC(CO)O4)nc21 (stereo not given),inactive,
C[C@]12CC[C@@H]3c4ccc(O)cc4CC[C@H]3[C@@H]1CC[C@H]2O,inactive,
Cc1occc1C(=O)Nc1ccc(C(=O)N2CCC(F)(F)/C(=C\C(=O)N3CCC(N4CCCCC4)CC3)c3ccccc32)cc1,inactive,
